Screening results (PubChem)
Dicer processing: inhibitors of human Dicer processing of pre-microRNA. cat-ELCCA pre-miR-21 Dicer processing, chemiluminescence; active compounds read high. 47,000 tested, 6% active. z-score at 25 µM. AID 1347074. Q9UPY3; in the data active = z-score above about 3, passing the limit was not always enough;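 note: plate controls were vehicle for no effect and no enzyme for full effect; higher signal means more uncleaved substrate so more Dicer inhibition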
Starred values were filed as active, the others as inactive. Many of the other results were omitted from the sample, so hits are more common in it than they were.

SMILES	Dicer processing
NC(N)=N/N=C/c1ccc(/C=N/N=C(N)N)cc1	-1.9
COc1cccc(-n2c(/C=C/c3c[nH]c4ccccc34)nc3ccccc3c2=O)c1	3.4*
COCc1cc(OC(=O)N(C)C)nc(-c2cc(Cl)cc(Cl)c2)n1	-0.35
O=C(O)c1cn(Cc2ccc(Cl)cc2)c2ccccc12	0.07
COc1cccc(CNC2CN3CCC2CC3)c1OC (stereo not given)	-1.2
COc1ccc(/C=C/[N+](=O)[O-])c(OC)c1	-0.45
COc1ccc2c(CCN)c[nH]c2c1	-0.58
CSc1ccc(CN2CCN(Cc3ccc(Cl)cc3)CC2)cc1	0.08
CCC1(C(=O)c2ccc(C)cc2)C2c3cc(Br)ccc3OC(=O)C21C(=O)OC (stereo not given)	0.29
CSC(=NCc1ccccc1Cl)N/C(N)=N\[N+](=O)[O-]	0.91
C/C(=C\c1ccc(Cl)cc1Cl)[N+](=O)[O-]	5.3
CCOc1ccc(NC2=NCCS2)cc1	12
Cc1nc2ccccc2c(=O)n1-c1cc(F)c(F)cc1F	-0.79
O=S(=O)(c1ccc(O)cc1)c1ccc(O)cc1	3.5*
CC12CN3CC(C)(CN(C1)C3c1cccnc1)C2=O (stereo not given)	-0.99
Cc1cc(=O)oc2cc(OC(=O)N(C)C)c(Cl)cc12	3.6*
C=C1CC2(C)C(=CC1=O)CCC1C2CCC2(C)C(O)CCC12 (stereo not given)	0.42
Cc1ccc2nc(C(F)(F)F)n(-c3ccc(Cl)cc3)c(=O)c2c1	1.8
Cc1ccc(CNCCc2ccc3c(c2)OCO3)cc1	-1.6
Cc1cc(CN(C)C)c(OC(=O)N(C)C)cc1C	0.46
COc1ccc(CCNCc2ccc3c(c2)OCO3)cc1OC	0.06
O=C1/C(=C\c2ccc(C(F)(F)F)cc2)N2CCC1CC2	0.28
CC(=O)CC(c1ccc([N+](=O)[O-])cc1)c1c(OC(C)=O)c2ccccc2oc1=O (stereo not given)	-0.15
O=C1NC(=O)C(=Cc2ccc(Cl)cc2Cl)C(=O)N1	-2.9
O=C1C(=Cc2ccco2)C(=O)N(c2ccccc2)C(=S)N1c1ccccc1	3.3*
SMILES	Dicer processing
CCc1ccc(CNCCc2ccc3c(c2)OCO3)cc1	0.83
Cc1nc2cc(Cl)ccc2c(=O)n1-c1ccc(F)cc1	-0.39
CCN(CC)C(=O)Oc1nc(-c2ccccn2)nc(COC)c1CC1CC1	0.76
CC(C)C1(C)N=C(c2ncccc2C(=O)O)NC1=O (stereo not given)	3.2*
COCc1cc(OC(=O)N(C)C)nc(Cc2c(Cl)cccc2Cl)n1	0.6
CCOc1cc(C(F)(F)F)cnc1/C(N)=N/OC(=O)NC	-0.51
C#CCSc1nc2ccccc2c(=O)n1-c1ccccc1OC	0.57
Clc1ccc(CN2CCN(Cc3ccccc3Cl)CC2)cc1	1.3
Fc1ccccc1CCNCc1ccc2c(c1)OCO2	1.5
COc1ccccc1C1CCN(c2ccc([N+](=O)[O-])c(C(F)(F)F)c2)CC1	0.23
CC(C)C1(O)c2ccccc2-c2ncccc21 (stereo not given)	-0.69
CN(C)C(=O)Oc1noc2ccc(Cl)cc12	0.46
CCOc1ccc(Br)cc1/C=C(\C)[N+](=O)[O-]	-1
CNC(=O)O/N=C1\CC(C)(C)Cc2csc(SC)c21	2.6
CC(=O)OC1CCC2(C)C3CCC4(C)C(OC(C)=O)CCC4C3CC(O)[C@@]2(O)C1 (stereo not given in full)	0.87
COCc1cc(OC(=O)N(C)C)nc(-c2cccc(C)c2)n1	0.37
CC1(C)CN=C(Nc2cccc(C(F)(F)F)c2)S1	-1.1
CC(=O)Nc1ccc(C#N)c(C(F)(F)F)c1	5.6*
CCCCCCn1c2ccc(C(=O)O)cc2c2cc(C(=O)O)ccc21	0.95
CCCC(C)C1(CC)C(=O)NC(=O)NC1=O (stereo not given)	3.7*
CCOC(=O)C1=C(N)Oc2c(c(=O)oc3ccccc23)C1c1ccc(OC)cc1 (stereo not given)	3*
